# Screening results as filed in PubChem BioAssay.
# Shown are actives, neighbours in structure and some others; about 2.7% of the full set was active somewhere.
# Nrf2 block = Nrf2 qHTS screen for inhibitors; A549 ARE-Fluc reporter, luciferase luminescence, 18-24 h; Potency, µM (titrated, usually from 46 µM), for the others: at the highest dose activity change, negative = inhibition, most hits filed as inhibitors; 360,000 tested, 2.1% active; AID 504444, 2011; also: potency is read from the fitted curve at half-maximal effect; % is scaled to controls: 0 for no effect and ±100 for the full control effect; nearly all actives have a fitted effect of over 60% in size
#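 Cells were seeded and rested 2 h, then exposed to compounds for 18-24 h. CellTiter-Fluor was read first as a viability measure. BugLite was added 15 min before the final luminescent read of ARE-luciferase activity in A549 cells.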
# LDHA inh = qHTS assay for inhibitors of human lactate dehydrogenase. activity change, % (values are at about 110 or 230 µM). purified LDHA, NADH/diaphorase-resazurin fluorescence; hits give low values. 480,000 tested, 0.15% active. AID 1347041, 2019. L-lactate dehydrogenase A chain (Homo sapiens), P00338; in the data active = activity change below about -30%; inconclusive = mostly about -25% to -30%;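 also: plate controls were DMSO wells for no effect and wells without enzyme for full effect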
#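 LDH5 2 nM; NADH 0.06 mM, pyruvate 0.2 mM; 200 mM Tris pH 7.4, EDTA, Tween-20; 5 min RT. Detection: diaphorase 0.133 mg/mL + resazurin 37 µM, fluorescence ex540/em590 at 0 and 20 min; normalized to enzyme-free and DMSO wells.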
# A549 tox = Nrf2 qHTS screen for inhibitors: counterscreen for cytotoxicity. Potency, µM (series often up to 46 µM), for inactives: top-dose activity change, negative = cytotoxicity, actives largely listed as inhibitors. A549 ARE-Fluc cells, CellTiter-Fluor viability, 18-24 h. 390,000 tested, 0.16% active; also: potency is read from the fitted curve at half-maximal effect; % is scaled to controls: 0 for no effect and ±100 for the full control effect
#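 Cytotoxicity counterscreen: CellTiter-Fluor fluorescence was measured in A549 ARE_Fluc cells after 18-24 h of compound exposure in a concentration series. The subsequent BugLite luminescent read reports ARE-luciferase activity.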
# Nrf2 ARE act = qHTS of Nrf2 Activators. AREc32 ARE-luciferase reporter (MCF7-derived line), luminescence, 24 h. 410,000 tested, 0.31% active. Potency, µM (titrated, usually from 46.1 µM), without a hit: top-dose activation, hits mostly activators; also: potency is read from the fitted curve at half-maximal effect; % of control where 0% means no effect; nearly all actives have a fitted effect of over 65% in size
#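 Nrf2 activation is followed as ARE-luciferase induction in the AREc32 line after one day of compound treatment; luminescence is read with Steady-Glo.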
# IDH1 R132H inh = qHTS for Inhibitors of mutant isocitrate dehydrogenase 1 (IDH1): qHTS | Isocitrate dehydrogenase [NADP] cytoplasmic (Homo sapiens), O75874 | 390,000 tested, 0.093% active | AID 602179, 2012 | Potency, µM (highest dose often 76.6 µM), without a hit: at the highest dose activity change, negative = inhibition, usual class: inhibitors | IDH1-R132H enzyme, NADPH consumption, diaphorase/resazurin fluorescence; also: potency is read from the fitted curve at half-maximal effect; % is scaled to controls: 0 for no effect and ±100 for the full control effect; nearly all actives have a fitted effect of over 65% in size
# Target sequence (O75874 whole entry R132H, stated change not applied): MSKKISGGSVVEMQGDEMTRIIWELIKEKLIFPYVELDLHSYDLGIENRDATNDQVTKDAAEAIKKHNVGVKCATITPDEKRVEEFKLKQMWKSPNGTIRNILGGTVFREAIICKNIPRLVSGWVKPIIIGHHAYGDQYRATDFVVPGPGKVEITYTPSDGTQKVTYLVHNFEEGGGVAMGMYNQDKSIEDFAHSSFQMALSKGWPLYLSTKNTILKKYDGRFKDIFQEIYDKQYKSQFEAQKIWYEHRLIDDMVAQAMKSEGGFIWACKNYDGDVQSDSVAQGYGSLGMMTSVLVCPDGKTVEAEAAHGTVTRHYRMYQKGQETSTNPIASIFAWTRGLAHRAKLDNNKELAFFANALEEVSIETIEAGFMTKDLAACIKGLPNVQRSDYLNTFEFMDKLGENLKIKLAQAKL
#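 IDH1-R132H (0.5 ug/mL) preincubated 30 min with compound, then NADPH (0.016 mM) and alpha-KG (2 mM) added; 80 min at RT, pH 7.5. Remaining NADPH coupled via diaphorase/resazurin to fluorescence (540/590 nm); concentration-response curves normalized to no-enzyme control.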
# ALOX12 inh = Primary qHTS assay for inhibitors of human arachidonate 12S-lipoxygenase (ALOX12): Round 2; Polyunsaturated fatty acid lipoxygenase ALOX12 (Homo sapiens), P18054; purified 12hLO, xylenol orange hydroperoxide absorbance; Potency, µM (titrated, usually from 108 µM), without a hit: at the highest dose activity change, negative = inhibition, usual class: inhibitors; 580,000 tested, 1.1% active; AID 1671190, 2021; also: potency is read from the fitted curve at half-maximal effect; % is scaled to controls: 0 for no effect and ±100 for the full control effect
#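 Hydroperoxide product was detected by ferrous iron/xylenol orange as the 573 to 405 nm absorbance ratio. Arachidonic acid at 40 uM (final) was turned over for 30 min at room temperature by 150 nM human 12hLO, pH 7.0 Hepes buffer, after 15 min compound preincubation.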
# An asterisk follows results filed as active; ? = inconclusive; . = no result given; ! = not active in a repeat; [ ] = another dose, or the depositor's remark. Unless noted, calls follow the shape of the dose curve; as a rule, active = well fitted curve in the direction sought with a large enough effect; inconclusive = small, poorly fitted or top-dose-only effect, or another doubt; inactive = no such curve, though single readings can be large; an effect the other way counts as inactive or inconclusive.
SMILES,Nrf2 block,LDHA inh,A549 tox,Nrf2 ARE act,IDH1 R132H inh,ALOX12 inh
CCc1c(-c2ccccc2)ncn1Cc1cccc(-c2ccccc2)c1,.,1,.,.,.,?
CCc1c(C)sc(NC(=O)C(F)(F)C(F)(F)C(F)(F)F)c1C#N,.,-19,.,.,.,?
COc1cccc(S(=O)(=O)NCc2ccc(C(=O)Nc3ccc(Cl)c(Cl)c3)cc2)c1,.,-7,?,3%,-8%,2%
COc1ccc(OC)c(/C=C(\C#N)c2nc3ccccc3[nH]2)c1,.,2,.,.,.,-27%
NCc1ccc(CS(N)(=O)=O)cc1,.,7,.,.,.,?
Cc1cc(N/N=C/c2c(O)ccc3ccccc23)nc(-c2ccccc2O)n1,?,5,?,7.1µM*,6%,3%
CN(Cc1ccccc1)C(=O)C1CCN(Cc2cccc3ccccc23)CC1,.,1,.,.,.,1.3µM*
CCOc1ccc(-c2nc(CS(=O)Cc3cc(C)ccc3C)cs2)cc1OC (stereo not given),.,8,.,.,.,?
O=C(Nc1cc2c(cc1Br)OCCO2)c1cccs1,?,0,-9%,13µM*,0%,30%
CC(C)(C)c1ccc(C2Sc3ccccc3NC3=C2C(=O)c2ccccc23)cc1 (stereo not given),18µM*,1,?,-1%,-13%,-26%
O=C(OCc1ccccc1)N1CCC2CC1c1cc(/C=C/CCCSc3ncccn3)ccc12 (stereo not given),.,-34*,.,1%,-13%,-10%
Fc1ccc(C2=CC(c3ccco3)n3nnnc3N2)cc1 (stereo not given),?,-6,-11%,13µM*,14%,-9%
Cc1[nH]c2ccccc2c1SCCNC(=O)c1ccc(Br)o1,23µM*,-4,?,4%,-4%,-4%[57.4 µM]
O=C(NC(=S)Nc1ccc2c(c1)OCCO2)c1cccc(Br)c1,?,-1,-2%,5%[9.22 µM],1%,28µM*
COc1ccccc1NCC(=O)c1ccc(Cl)cc1,5%,2,-2%,4%,46µM*,?
Cc1ccc2nc(/C(C#N)=C/c3ccc(O)c(O)c3)[nH]c2c1,?,26,-16%,4%,9%,7.1µM*
Cc1cccc(NC(=O)c2ccc(S(=O)(=O)NCc3cccnc3)cc2)c1,12µM*,-9,-18%,0%,1%,-3%
COc1cccc(-c2cc(C(=O)Nc3ccc(F)cc3)[nH]n2)c1,2.6µM*,-3,6%,7%,1%,8%
O=c1oc(CCO)cc2ccc(C#Cc3ccsc3)cc12,1%,-12,-3%,2.5µM*,-9%,?
Cc1c(CC(=O)O)c(=O)oc2cc(OCc3ccccc3F)ccc12,.,8,.,.,.,?
c1ccc(-c2nnc(N3CCN(c4ccccn4)CC3)c3ccccc23)cc1,18µM*,-5,?,-2%,-1%,28%
CNC(=O)[C@@H]1C[C@H](Oc2cccnc2)CN1S(=O)(=O)c1ccc2c(c1)CCC2,.,.,.,.,.,19%
O=S(=O)(c1ccc2c(c1)OCCO2)c1nc(-c2ccccc2)oc1NCCN1CCOCC1,.,-1,.,.,.,25µM*
CCCCCc1ccc(C(=O)Oc2cccc(OC(=O)c3ccc(CCCCC)cc3)c2)cc1,.,0,.,.,.,-2%
COc1cc(/C=C/C(=O)OCCOc2ccc(Cl)cc2)ccc1O,.,12,.,.,.,20µM*
SMILES,Nrf2 block,LDHA inh,A549 tox,Nrf2 ARE act,IDH1 R132H inh,ALOX12 inh
COc1ccc(CCC(=O)Nc2ccc(OC)c(S(=O)(=O)N3CCCCC3)c2)cc1,16µM*,0,?,-1%,-7%,-3%
O=C(O)CN1C(=O)/C(=C\c2cc(Br)ccc2OCc2ccc(Cl)cc2)SC1=S,?,-40*,-7%,6%,?,20µM*
COc1ccc(S(=O)(=O)NCCCCC(=O)O)cc1C(=O)O,16µM*,-3,-33%,0%,-7%,0%
CCOc1ccc(N(C)S(=O)(=O)c2ccc(C)c(C(=O)NCc3ccccc3OC)c2)cc1,23µM*,-2,0%,0%,22%,4%
Cc1ccc(-c2csc(NS(=O)(=O)c3cccc(F)c3)n2)o1,-4%,-5,-18%,0%,4%,16µM*
CCC(c1nnnn1CCc1ccccc1)N(Cc1ccco1)Cc1cc2c(C)ccc(C)c2[nH]c1=O (stereo not given),18µM*,-6,?,4%,3%,?
CCn1cc(CNC(=O)c2cc(-c3ccccc3)nc3ccccc23)cn1,.,3,.,.,.,-3%
CCOc1cc(C2NN=C(c3ccccc3)S2)ccc1OCc1ccccc1Cl (stereo not given),?,5,4%,?,4%,?
COc1ccc(-c2csc(NC(=O)CSCc3c(C)noc3C)n2)c(OC)c1,16µM*,0,-15%,6%,-2%,11%
c1ccc(-c2nnc(-c3c[nH]c4ccccc34)nc2-c2ccccc2)cc1,?,-7,-16%,0%,0%,9%
CSc1ccccc1NC(=O)CSc1nnnn1-c1ccccc1SC,6%,-4,2%,0%,3%,-1%
Cc1ccnc(Nc2nc(-c3ccccc3)cs2)c1,?,2,1%,24%,21%,?
O=c1[nH]c(C2CCN(S(=O)(=O)c3ccc(C(F)(F)F)cc3)CC2)nc2c1nnn2Cc1cccc(F)c1,?,-3,-15%,0%,8%,7%
COC(=O)C1Cc2c([nH]c3ccccc23)C2CCC(=O)N12 (stereo not given),.,-12,.,2%,0%,?
COCCc1noc(-c2ccccc2OC2CN(S(=O)(=O)C(C)C)C2)n1,.,.,.,.,.,31%
Cc1ccc(CNC(=O)c2ccc(Cn3c(=O)c4ccccc4n(CC(=O)Nc4ccc(C)cc4)c3=O)cc2)cc1,-8%,-12,-4%,0%,-12%,-9%
CCN(C(=O)c1cc2c(=O)[nH]c3ccc(C)cc3c2s1)c1ccc(F)cc1,-22%,-2,-6%,2%,-6%,-21%
COc1ccc(CC(=O)NNC(=O)c2cnccn2)cc1,2%,-12,6%,-1%,-5%,6%
O=C(NCCNS(=O)(=O)c1cccc2nonc12)c1cccc2[nH]ccc12,.,-12,.,.,.,-21%
O=C(Nc1nnc(-c2ccc(F)cc2)s1)C(=O)c1c[nH]c2ccccc12,.,-9,.,.,.,46%
COc1ccc(N/C=C2\C(=O)CCc3c2oc2cc(Cl)c(O)c(Cl)c32)cc1,0%,5,-3%,7.1µM*,4%,6.3µM*
COc1ccc(S(=O)(=O)N2CCOC2CNC(=O)C(=O)NCCc2c[nH]c3ccccc23)cc1C (stereo not given),?,4,4%,-1%,17%,3%
CCN1CCn2c(nc3cc(NC(=O)Cn4nc(C)c5ccccc5c4=O)ccc32)C1,.,2,.,.,.,-29%
O=C(CCc1ccccc1)NNC(=O)Nc1cccc(Cl)c1,-14%,2,-1%,0%,12%,472%
Cc1ccc(NC(=O)C2=CC(c3cccs3)=NS(=O)(=O)N2C)cc1,?,1,?,0%,16%,-4%[57.4 µM]
CCSc1nc2sc3c(c2c(=O)[nH]1)CCc1ccccc1-3,6%,2,?,4%,8%,-7%
COc1ccc(C2C(C#N)=C(SCC(=O)Nc3cccc(F)c3)NC3=C2C(=O)CC(C)(C)C3)cc1 (stereo not given),.,0,.,.,.,?
COc1ccccc1N1CCN(c2ncnc3c2nc2n3CCCC2)CC1,21µM*,2,-16%,0%,1%,-18%
